This passage reports growth results from PubChem BioAssay (NCI).

Compounds without any hit were thinned out: in the full panel of roughly 83,000, 20% have a hit.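 Results are percent growth after 48 hours of single-concentration exposure. 100 means growth as in untreated cells, lower positive values show inhibition; negative values down to -100 show cell death.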 A number with no mark means an inactive call. Active and inactive are the calls of the source. How the source made its calls: active means growth percent below 10; inactive means the rest.

Holding throughout (experiment): NCI-60 one-dose screen, 48 h (100 = growth as untreated, 0 = no growth, -100 = all killed)
For one assay, the system named is RPMI-8226 leukemia. The following applies: 10 µM unless noted.
For the next assay, the system named is OVCAR-8 ovarian. The settings on record: 10 µM unless noted.
In another assay the test system is OVCAR-5 ovarian. The following applies: 10 µM unless noted.
The subject of the next assay is OVCAR-4 ovarian. The following applies: 10 µM unless noted.
A further assay has as its system SK-OV-3 ovarian. The settings on record: 10 µM unless noted.
A further assay has as its system IGROV1 ovarian. The settings on record: 10 µM unless noted.
For the next assay, the system named is OVCAR-3 ovarian. The settings on record: 10 µM unless noted.
The next assay has as its system HS 578T breast. The settings on record: 10 µM unless noted.
In the next assay the test system is NCI/ADR-RES ovarian. The following applies: 10 µM unless noted.
For the next assay, the system named is T-47D breast. The following applies: 10 µM unless noted.
In the next assay the test system is BT-549 breast. The following applies: 10 µM unless noted.
In another assay the test system is MDA-MB-435 melanoma. The settings on record: 10 µM unless noted.
Another assay concerns SW-620 colon. The settings on record: 10 µM unless noted.
Another assay concerns MCF7 breast. The settings on record: 10 µM.
A further assay deals with HCT-116 colon. The following applies: 10 µM unless noted.
The next assay concerns HCC-2998 colon. The following applies: 10 µM unless noted.
The subject of a further assay is KM12 colon. The settings on record: 10 µM unless noted.

Turning to `Cc1ccc(S(=O)(=O)c2c(COC(=O)c3cccc(C)c3)c(-c3ccccc3)nn2C)cc1`, the growth with RPMI-8226 leukemia is 78.5%; in the assay on OVCAR-8 ovarian, 88.5%; with OVCAR-5 ovarian, 115%; in the assay with OVCAR-4 ovarian, -59% (active); in the assay on SK-OV-3 ovarian it was 104%; in the assay with IGROV1 ovarian it was 80.9%. Moreover, the growth was -77.9% (active) in the assay with OVCAR-3 ovarian; 99.9% with HS 578T breast; 106% in the assay on NCI/ADR-RES ovarian; -64.3% (active) in the assay on T-47D breast; 57.1% in the assay on BT-549 breast; -33.7% (active) in the assay on MDA-MB-435 melanoma. Further, the growth with SW-620 colon is -37.2% (active); in the assay with MCF7 breast, -49.2% (active); in the assay on HCT-116 colon it was 0.235% (active); in the assay on HCC-2998 colon, 60%; with KM12 colon it was 16.3%.

As for `CC1(C)CC2(C)OC2C2(C1)N=NC(=Nc1ccccc1)O2` (stereo not drawn), the growth in the assay on RPMI-8226 leukemia is 4.43% (active); in the assay on OVCAR-8 ovarian, 77.8%; in the assay with OVCAR-5 ovarian it was 94.3%; with OVCAR-4 ovarian, 60.9%; in the assay on SK-OV-3 ovarian, 117%; in the assay on IGROV1 ovarian, 89.6%. Further, the growth in the assay with OVCAR-3 ovarian was 10.3%; with HS 578T breast, 103%; in the assay with NCI/ADR-RES ovarian it was 92.7%; with T-47D breast it was 63.9%; in the assay with BT-549 breast it was -19.1% (active); in the assay on MDA-MB-435 melanoma it was 59.5%. The growth was 23% in the assay with SW-620 colon; 23.9% in the assay on MCF7 breast; 20% in the assay with HCT-116 colon; 102% in the assay on HCC-2998 colon; 87.7% in the assay with KM12 colon.

For the molecule `O=C(Nc1ccc(N2CCNCC2)cc1)c1[nH]ncc1Nc1cc(C2CC2)ncn1`, the growth was 55.4% with RPMI-8226 leukemia; 81.2% with OVCAR-8 ovarian; 99% in the assay on OVCAR-5 ovarian; 62.3% with OVCAR-4 ovarian; 10.3% with SK-OV-3 ovarian; 33.4% in the assay on IGROV1 ovarian. For the same molecule, the growth in the assay with OVCAR-3 ovarian was 43.7%; in the assay on HS 578T breast, 41.1%; in the assay with NCI/ADR-RES ovarian it was 102%; with T-47D breast, 57.1%; in the assay with BT-549 breast, 42.9%; in the assay with MDA-MB-435 melanoma, 50.6%. The growth was 33.1% with SW-620 colon; 37% in the assay on MCF7 breast; 14.6% with HCT-116 colon; 46.3% in the assay on HCC-2998 colon; 21.1% with KM12 colon.

As for `CCCc1c(C)c2sc(=O)[nH]c2[nH]c1=O`, the growth was 112% with RPMI-8226 leukemia; 104% in the assay on OVCAR-8 ovarian; 103% in the assay with OVCAR-5 ovarian; 100% in the assay with OVCAR-4 ovarian; 104% in the assay on SK-OV-3 ovarian; 112% in the assay on IGROV1 ovarian. In addition, the growth was 113% with OVCAR-3 ovarian; 103% with HS 578T breast; 105% in the assay on NCI/ADR-RES ovarian; 102% in the assay with T-47D breast; 110% in the assay on BT-549 breast; 112% in the assay on MDA-MB-435 melanoma. The growth is 102% in the assay on SW-620 colon; 97.6% with MCF7 breast; 106% in the assay on HCT-116 colon; 106% with HCC-2998 colon; 105% with KM12 colon.

As to `COc1nccc2cc3c(=O)n4c(cc5ccccc54)c(=O)n3c12`, the growth is 95.7% in the assay on RPMI-8226 leukemia; 111% in the assay with OVCAR-8 ovarian; 107% with OVCAR-5 ovarian; 97.3% in the assay with OVCAR-4 ovarian; 102% with SK-OV-3 ovarian; 66.9% in the assay with IGROV1 ovarian. Also, the growth with OVCAR-3 ovarian is 103%; in the assay on HS 578T breast it was 106%; in the assay on NCI/ADR-RES ovarian it was 100%; in the assay on T-47D breast it was 68.4%; in the assay on BT-549 breast, 104%; with MDA-MB-435 melanoma it was 110%. The growth was 101% in the assay on SW-620 colon; 49.1% in the assay on MCF7 breast; 104% in the assay on HCT-116 colon; 104% with HCC-2998 colon; 103% in the assay with KM12 colon.

Turning to `CC(C)CCNCC(O)Cn1c2ccccc2c2ccccc21` (stereo not drawn), the growth in the assay on RPMI-8226 leukemia was -24% (active); with OVCAR-8 ovarian it was 6.95% (active); in the assay on OVCAR-5 ovarian it was 41.3%; in the assay with OVCAR-4 ovarian it was 21.8%; in the assay with SK-OV-3 ovarian, 28.5%; with IGROV1 ovarian, 10.3%. Moreover, the growth in the assay with OVCAR-3 ovarian was -36.2% (active); in the assay on HS 578T breast, 24.3%; in the assay on NCI/ADR-RES ovarian, 20%; in the assay on T-47D breast, 12.2%; in the assay with BT-549 breast, 84.3%; with MDA-MB-435 melanoma, 5.65% (active). For the same molecule, the growth with SW-620 colon is 12.5%; with MCF7 breast it was 8.76% (active); in the assay with HCT-116 colon it was 4% (active); with HCC-2998 colon it was 12.1%; in the assay with KM12 colon, 15.7%.

On to `CCN1C(=O)N(CC)C2C1NC(=S)N2/N=C/C=C/c1ccccc1OC` (stereo not drawn), for which the growth in the assay with RPMI-8226 leukemia is 16.5%; in the assay with OVCAR-8 ovarian, 14.8%; with OVCAR-5 ovarian, 45.2%; in the assay with OVCAR-4 ovarian, 53.5%; with SK-OV-3 ovarian it was 33.7%; in the assay with IGROV1 ovarian, 31.2%. Also, the growth in the assay on OVCAR-3 ovarian is 16.6%; with HS 578T breast, 40.3%; in the assay on NCI/ADR-RES ovarian it was 6.29% (active); in the assay with T-47D breast it was 65.9%; with BT-549 breast, -5.67% (active); with MDA-MB-435 melanoma, -20.9% (active). For the same molecule, the growth with SW-620 colon is 23.6%; with MCF7 breast it was 17.8%; in the assay on HCT-116 colon it was 2.3% (active); with HCC-2998 colon, 12.4%; with KM12 colon, 15.6%.

For `COc1ccc(C2Nc3nc(OC)n(C)c(=O)c3N=C3c4ccccc4C(=O)C32)cc1` (stereo not drawn), the growth in the assay with RPMI-8226 leukemia was 92.1%; with OVCAR-8 ovarian it was 103%; in the assay on OVCAR-5 ovarian, 103%; in the assay with OVCAR-4 ovarian it was 88.5%; with SK-OV-3 ovarian it was 109%; with IGROV1 ovarian it was 140%. Moreover, the growth is 94.6% in the assay on OVCAR-3 ovarian; 100% in the assay on HS 578T breast; 97.6% in the assay on NCI/ADR-RES ovarian; 101% in the assay with T-47D breast; 86.3% in the assay with BT-549 breast; 78.5% in the assay on MDA-MB-435 melanoma. Also, the growth in the assay with SW-620 colon is 90%; in the assay on MCF7 breast it was 74.5%; in the assay with HCT-116 colon, 95.4%; in the assay with HCC-2998 colon, 103%; in the assay with KM12 colon, 75%.

`Cc1ccc(Cc2cnc(NC(=O)CN3C(=O)/C(=C\c4ccccc4)SC3=S)s2)cc1`: the growth is 105% in the assay on RPMI-8226 leukemia; 102% in the assay on OVCAR-8 ovarian; 101% with OVCAR-5 ovarian; 99% with OVCAR-4 ovarian; 104% with SK-OV-3 ovarian; 105% with IGROV1 ovarian. The growth with OVCAR-3 ovarian is 112%; in the assay with HS 578T breast, 102%; in the assay with NCI/ADR-RES ovarian, 107%; with T-47D breast, 98.8%; in the assay with BT-549 breast, 117%; with MDA-MB-435 melanoma it was 107%. Also, the growth is 107% in the assay with SW-620 colon; 95.8% in the assay with MCF7 breast; 103% in the assay with HCT-116 colon; 105% with HCC-2998 colon; 103% in the assay on KM12 colon.
